# Assay results published in the supplement of paper PMC6555819.
# Test system: PPARg:RXRa 30nM:10nM, anti-RXR (NR concentration 30 nM, RXRa partner concentration 10 nM)
# Test: PBM binding z-score (relative to random genomic background probes); higher = stronger binding; sequences stand for … in GC…GCGATTGACAGCGTAGAATGAAGG
# Outline: (§1)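 On custom Agilent 4×180K arrays, double-stranded probes with 34-nt variable regions carried direct-repeat seeds, single-nucleotide variants, half-site ablations or random human genomic background. Ligand-free nuclear receptor dimers were applied for 1 h, and binding was read with antibodies against each partner (one per run). Binding z-scores come from regression-normalized fluorescence, with the random background probes as reference.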
row,Sequence,PBM binding z-score
1,TCATATAGGTAAAGGTGAAAGTAGAACGATATGA,4.45
2,CCGAGTAGGTTATGCGGCATTCAGGCAACGGTGA,-0.439
3,TCAGCCAGGTGAAGGTAACTCAGGTACGCAGTCG,2.09
4,ACTAGCAGGCCAAGTTTGGGTTACTCAAACAAAG,-0.354
5,CCTCGGAGGAAAACAGGAGGTCAGAGCTGCCAGA,-0.762
6,ATATGTTGGTTAGCTGGGGTCATTCAGACTAGGC,0.784
7,GCTTACGGGCCAAAGGTTATAGCATGAATAGAAT,6.58
8,GCTAGCAGGCCATTTGGGTCACTTAATGACGGGC,-0.515
9,ATCGAAAGGTCGAAGGTGAGTAAACCCACCCGAA,1.91
10,TTACCAATGTGAAGGTCGTTGATCCCTCTGTAGA,1.12
11,TCATATAGGTTATACAGGTGAAAGTCGGCATCTA,3.94
12,AATACAGGGTCACTAGGCCAGAGCAGGTACGAAT,3.36
13,CCAGACAAGTGAAAGGTAACTCAGTCTGGTACGC,0.692
14,CCTACTGGGCCACGAAGGGTCATTGATTCAGTGA,1.17
15,CAGCTTAGGTCAGGGCCAGTATAGGAGGAACGTT,-0.0225
16,TCGCCTAGGTCATGCGGGCCAGTATAGTGTCGGC,1.32
17,ATCGAAAGGTCGAGGTGAGTAAAGAGAAAGGGAA,1.09
18,ATACCAAGGTGATCGTGAGGGCGTTGATACTAAC,-0.112
19,CCTAATGGGCCATCAGGTCATTGATATCAACGTT,0.609
20,TAGCCTAGGTCATTCGGCCAGTATAGTACGCATC,0.539

row,Sequence,PBM binding z-score
1,TAAATGAGGTTATAAGATCAGGGAACGTTGCAAA,2.19
2,AGAATAAGGTTAAGATCAGGGAAACAGAATACAT,0.741
3,TAGCGTAGGTCATTCAGGGGCCAGTATAGAAAGC,0.626
4,TTTTGTAGATCAAGCAGGTTAAGAAAGCCTGAGT,0.224
5,ATCTCTAGGTAACCAAGTTCAGTGATTGCCGAAC,0.204
6,TCATATAGGTAGAAGGTGAAAGTCGGTGTGGTAA,5.99
7,ACAGACAGGTGATGAAGGTAATTCAGGCTATCAT,0.0788
8,AGAACGAGGGAAATGAGTTGATAGCACGGGTGGC,-0.0468
9,ACTTACGGGTCAACGAGGTTATAACACGCGTATA,2.6
10,ACAGACCGGTGATGAAGGTAACTCAGGCTATCAT,-0.0977
11,AGAATGAGGTTATACGTAGATCATGGAAGAAAGT,1.01
12,TGAATGAGGTTGTAAGATCAGGGAACGTTGCAAA,0.261
13,ACTAGCAGGCCAAGTTTGGGACACTCAAACAAAG,-0.775
14,CGTCAAAGTTCAGGGTAACGTAACAGAAAGCAGC,1.26
15,ACAATTAGTTGAGACGAGGGCAACCGATAGGTTG,0.274
16,TCGAGTAGGTTAGTCGGGGCATTCAGCCAACATA,0.435
17,CAAACTCGGTCAAGGTCAAAGTCGGTTTGTGCCA,2.42
18,CCTACTGGGACATCAGGTCATTGATATCAACGTT,1.61
19,AGTCAAAGTTCAGGACGGGGTAACGTAAAGCACG,2.19
20,ATCTCTAGGTAAAGATAGTTTAGTGAATGCAAAT,0.448

# Test system: PPARg:RXRa 90nM:30nM, anti-RXR (NR concentration 90 nM, RXRa partner concentration 30 nM)
# Test: as above
# Outline: as §1
row,Sequence,PBM binding z-score
1,TCATATAGGTAAAGGTGAAAGTAGAACGATATGA,4.86
2,CCGAGTAGGTTATGCGGCATTCAGGCAACGGTGA,0.685
3,TCAGCCAGGTGAAGGTAACTCAGGTACGCAGTCG,1.5
4,ACTAGCAGGCCAAGTTTGGGTTACTCAAACAAAG,-0.657
5,CCTCGGAGGAAAACAGGAGGTCAGAGCTGCCAGA,-0.104
6,ATATGTTGGTTAGCTGGGGTCATTCAGACTAGGC,1.8
7,GCTTACGGGCCAAAGGTTATAGCATGAATAGAAT,7.83
8,GCTAGCAGGCCATTTGGGTCACTTAATGACGGGC,0.00792
9,ATCGAAAGGTCGAAGGTGAGTAAACCCACCCGAA,4.14
10,TTACCAATGTGAAGGTCGTTGATCCCTCTGTAGA,0.829
11,TCATATAGGTTATACAGGTGAAAGTCGGCATCTA,3.58
12,AATACAGGGTCACTAGGCCAGAGCAGGTACGAAT,5.53
13,CCAGACAAGTGAAAGGTAACTCAGTCTGGTACGC,1.77
14,CCTACTGGGCCACGAAGGGTCATTGATTCAGTGA,2.58
15,CAGCTTAGGTCAGGGCCAGTATAGGAGGAACGTT,0.447
16,TCGCCTAGGTCATGCGGGCCAGTATAGTGTCGGC,1.71
17,ATCGAAAGGTCGAGGTGAGTAAAGAGAAAGGGAA,2.5
18,ATACCAAGGTGATCGTGAGGGCGTTGATACTAAC,-0.238
19,CCTAATGGGCCATCAGGTCATTGATATCAACGTT,1.98
20,TAGCCTAGGTCATTCGGCCAGTATAGTACGCATC,1.55

row,Sequence,PBM binding z-score
1,TAAATGAGGTTATAAGATCAGGGAACGTTGCAAA,2.51
2,AGAATAAGGTTAAGATCAGGGAAACAGAATACAT,1.19
3,TAGCGTAGGTCATTCAGGGGCCAGTATAGAAAGC,1.6
4,TTTTGTAGATCAAGCAGGTTAAGAAAGCCTGAGT,-0.0432
5,ATCTCTAGGTAACCAAGTTCAGTGATTGCCGAAC,0.579
6,TCATATAGGTAGAAGGTGAAAGTCGGTGTGGTAA,7.35
7,ACAGACAGGTGATGAAGGTAATTCAGGCTATCAT,-0.356
8,AGAACGAGGGAAATGAGTTGATAGCACGGGTGGC,-0.319
9,ACTTACGGGTCAACGAGGTTATAACACGCGTATA,4.07
10,ACAGACCGGTGATGAAGGTAACTCAGGCTATCAT,-0.129
11,AGAATGAGGTTATACGTAGATCATGGAAGAAAGT,1.79
12,TGAATGAGGTTGTAAGATCAGGGAACGTTGCAAA,0.21
13,ACTAGCAGGCCAAGTTTGGGACACTCAAACAAAG,-0.548
14,CGTCAAAGTTCAGGGTAACGTAACAGAAAGCAGC,2.42
15,ACAATTAGTTGAGACGAGGGCAACCGATAGGTTG,0.45
16,TCGAGTAGGTTAGTCGGGGCATTCAGCCAACATA,0.377
17,CAAACTCGGTCAAGGTCAAAGTCGGTTTGTGCCA,3.93
18,CCTACTGGGACATCAGGTCATTGATATCAACGTT,3.06
19,AGTCAAAGTTCAGGACGGGGTAACGTAAAGCACG,4.12
20,ATCTCTAGGTAAAGATAGTTTAGTGAATGCAAAT,0.329
